Measured values: the supplement of paper PMC10849652
About 8,800 targets were measured; listed, in parts, are those with a hit and a random draw of the rest. About 0.5% of all pairs of compound and target were hits.

Compound: CCn1c(C(=O)N(C2CC2)C2CC2)cc2c3c(ncn3C)c(Nc3cc(C)n(C)n3)nc21
Assay: log2 fold change, soluble protein after heating vs DMSO (PISA); higher = thermal stabilisation; K562 lysate, 10 uM; active = over 0.2 and 3.5 SD of the protein, either way, in both replicates (recomputed)
Procedure, shortened: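 Dounce homogenisation of K562 pellets in PBS pH 7.4 with 1 mM MgCl2 produced a crude extract, used at 1 mg/mL protein. Exposure to 10 μM compound lasted 30 min, and aliquots were then heated for 3 min across 48°C-58°C, pooled and brought to 0.5% NP-40 at 4°C. The supernatant after 21,000xg for 90 min was quantified by TMTpro 16plex LC-MS/MS with channel sums equalised. Duplicate values are given as log-two fold change in thermal stability relative to solvent controls.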

Sequence of UniProt Q9Y606 (Q9Y606 whole entry, looked up): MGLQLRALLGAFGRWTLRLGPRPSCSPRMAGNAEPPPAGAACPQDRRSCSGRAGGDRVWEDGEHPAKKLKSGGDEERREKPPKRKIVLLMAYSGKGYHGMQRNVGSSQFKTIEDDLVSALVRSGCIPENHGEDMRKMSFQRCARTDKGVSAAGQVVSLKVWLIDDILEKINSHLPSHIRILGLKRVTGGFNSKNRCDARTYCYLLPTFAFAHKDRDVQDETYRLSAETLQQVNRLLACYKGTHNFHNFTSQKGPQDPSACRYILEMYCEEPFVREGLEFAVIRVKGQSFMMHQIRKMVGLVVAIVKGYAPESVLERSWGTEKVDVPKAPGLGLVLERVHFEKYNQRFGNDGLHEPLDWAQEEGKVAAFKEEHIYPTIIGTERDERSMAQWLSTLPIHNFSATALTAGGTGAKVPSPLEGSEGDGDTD
Sequence of UniProt P14314 (P14314 whole entry, looked up): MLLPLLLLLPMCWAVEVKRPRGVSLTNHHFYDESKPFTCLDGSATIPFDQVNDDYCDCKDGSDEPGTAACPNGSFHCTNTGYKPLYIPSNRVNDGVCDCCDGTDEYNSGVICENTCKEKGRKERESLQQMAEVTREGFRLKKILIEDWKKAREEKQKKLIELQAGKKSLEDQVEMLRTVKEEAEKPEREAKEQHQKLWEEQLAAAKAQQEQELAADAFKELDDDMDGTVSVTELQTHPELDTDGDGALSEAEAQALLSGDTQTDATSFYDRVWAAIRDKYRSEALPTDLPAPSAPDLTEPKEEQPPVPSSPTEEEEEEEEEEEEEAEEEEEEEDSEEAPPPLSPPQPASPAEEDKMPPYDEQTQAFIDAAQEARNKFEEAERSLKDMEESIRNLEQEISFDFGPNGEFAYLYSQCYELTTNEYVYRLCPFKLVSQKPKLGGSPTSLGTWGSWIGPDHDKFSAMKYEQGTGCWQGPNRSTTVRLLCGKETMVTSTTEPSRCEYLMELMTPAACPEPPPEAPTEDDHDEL
Sequence of UniProt P53609 (P53609 whole entry, looked up): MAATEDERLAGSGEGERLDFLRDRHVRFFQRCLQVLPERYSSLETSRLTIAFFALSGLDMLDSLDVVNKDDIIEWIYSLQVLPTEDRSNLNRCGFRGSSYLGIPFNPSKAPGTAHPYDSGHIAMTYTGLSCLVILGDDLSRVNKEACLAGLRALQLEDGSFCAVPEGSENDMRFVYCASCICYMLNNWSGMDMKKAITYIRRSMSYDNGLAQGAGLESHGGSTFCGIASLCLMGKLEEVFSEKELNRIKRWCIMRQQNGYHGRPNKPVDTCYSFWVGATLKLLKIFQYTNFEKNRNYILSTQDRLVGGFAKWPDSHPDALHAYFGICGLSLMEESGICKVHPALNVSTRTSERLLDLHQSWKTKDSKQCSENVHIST
Sequence of UniProt P05771 (P05771 whole entry, looked up): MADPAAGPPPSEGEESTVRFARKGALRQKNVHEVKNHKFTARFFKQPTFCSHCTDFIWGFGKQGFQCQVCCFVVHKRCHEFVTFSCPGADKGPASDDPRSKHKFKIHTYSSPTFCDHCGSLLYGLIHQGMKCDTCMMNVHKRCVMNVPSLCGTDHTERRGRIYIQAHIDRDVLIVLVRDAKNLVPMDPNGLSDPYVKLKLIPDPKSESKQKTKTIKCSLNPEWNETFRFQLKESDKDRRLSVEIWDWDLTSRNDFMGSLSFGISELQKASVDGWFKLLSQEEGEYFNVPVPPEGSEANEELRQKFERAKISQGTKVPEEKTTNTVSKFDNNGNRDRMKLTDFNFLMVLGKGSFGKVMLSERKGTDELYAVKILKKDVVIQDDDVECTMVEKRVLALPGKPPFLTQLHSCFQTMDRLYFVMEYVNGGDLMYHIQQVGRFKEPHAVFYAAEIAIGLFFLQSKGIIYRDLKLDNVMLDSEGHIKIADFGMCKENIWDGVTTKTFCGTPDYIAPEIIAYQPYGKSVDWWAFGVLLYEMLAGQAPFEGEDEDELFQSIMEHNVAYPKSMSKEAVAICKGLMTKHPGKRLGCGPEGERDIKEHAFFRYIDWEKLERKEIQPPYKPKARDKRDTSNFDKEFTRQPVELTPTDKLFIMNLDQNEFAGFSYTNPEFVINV
Sequence of UniProt Q8WUM4 (Q8WUM4 whole entry, looked up): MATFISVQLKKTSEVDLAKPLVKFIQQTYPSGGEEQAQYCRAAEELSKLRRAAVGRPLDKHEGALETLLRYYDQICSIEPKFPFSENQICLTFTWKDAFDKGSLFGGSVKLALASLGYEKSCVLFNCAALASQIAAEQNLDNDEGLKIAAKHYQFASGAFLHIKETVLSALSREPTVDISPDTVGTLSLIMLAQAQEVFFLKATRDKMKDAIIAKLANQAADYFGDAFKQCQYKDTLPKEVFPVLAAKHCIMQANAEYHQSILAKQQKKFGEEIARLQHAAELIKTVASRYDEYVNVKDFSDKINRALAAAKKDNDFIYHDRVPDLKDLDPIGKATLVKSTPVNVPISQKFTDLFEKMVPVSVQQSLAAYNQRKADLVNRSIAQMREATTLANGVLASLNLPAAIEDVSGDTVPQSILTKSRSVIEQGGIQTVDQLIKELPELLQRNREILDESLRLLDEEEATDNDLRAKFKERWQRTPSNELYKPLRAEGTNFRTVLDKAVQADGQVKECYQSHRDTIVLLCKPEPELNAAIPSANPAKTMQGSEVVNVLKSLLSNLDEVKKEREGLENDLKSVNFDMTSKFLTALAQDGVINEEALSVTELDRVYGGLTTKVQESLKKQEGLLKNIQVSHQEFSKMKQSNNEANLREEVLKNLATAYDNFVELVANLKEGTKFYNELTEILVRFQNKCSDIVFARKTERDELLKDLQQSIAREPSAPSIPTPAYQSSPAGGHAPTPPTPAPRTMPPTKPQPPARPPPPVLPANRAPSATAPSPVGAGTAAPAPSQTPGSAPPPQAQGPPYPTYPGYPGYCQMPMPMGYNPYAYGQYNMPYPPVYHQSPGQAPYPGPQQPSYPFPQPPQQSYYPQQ
Sequence of UniProt O43175 (O43175 whole entry, looked up): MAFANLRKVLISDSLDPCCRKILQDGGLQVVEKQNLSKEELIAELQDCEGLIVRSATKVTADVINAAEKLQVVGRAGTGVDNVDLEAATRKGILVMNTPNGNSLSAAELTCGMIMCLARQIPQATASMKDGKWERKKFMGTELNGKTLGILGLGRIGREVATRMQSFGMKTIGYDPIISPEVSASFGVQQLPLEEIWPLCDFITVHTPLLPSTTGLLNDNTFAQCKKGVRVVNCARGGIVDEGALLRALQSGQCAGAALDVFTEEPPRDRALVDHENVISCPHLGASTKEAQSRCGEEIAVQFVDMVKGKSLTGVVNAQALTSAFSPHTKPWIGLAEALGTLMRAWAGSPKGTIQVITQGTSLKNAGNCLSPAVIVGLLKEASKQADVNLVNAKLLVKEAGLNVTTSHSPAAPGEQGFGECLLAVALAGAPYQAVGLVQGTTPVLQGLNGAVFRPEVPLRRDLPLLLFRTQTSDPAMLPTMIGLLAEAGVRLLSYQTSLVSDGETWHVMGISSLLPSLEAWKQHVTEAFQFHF
Sequence of UniProt Q8N4L2 (Q8N4L2 whole entry, looked up): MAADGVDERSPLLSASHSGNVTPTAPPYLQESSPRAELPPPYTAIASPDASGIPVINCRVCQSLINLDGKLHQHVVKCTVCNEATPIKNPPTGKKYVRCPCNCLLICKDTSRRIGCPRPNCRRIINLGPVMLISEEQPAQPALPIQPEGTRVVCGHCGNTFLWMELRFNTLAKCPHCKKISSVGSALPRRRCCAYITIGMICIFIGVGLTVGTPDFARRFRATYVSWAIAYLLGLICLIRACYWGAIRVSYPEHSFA
Sequence of UniProt Q9H939 (Q9H939 whole entry, looked up): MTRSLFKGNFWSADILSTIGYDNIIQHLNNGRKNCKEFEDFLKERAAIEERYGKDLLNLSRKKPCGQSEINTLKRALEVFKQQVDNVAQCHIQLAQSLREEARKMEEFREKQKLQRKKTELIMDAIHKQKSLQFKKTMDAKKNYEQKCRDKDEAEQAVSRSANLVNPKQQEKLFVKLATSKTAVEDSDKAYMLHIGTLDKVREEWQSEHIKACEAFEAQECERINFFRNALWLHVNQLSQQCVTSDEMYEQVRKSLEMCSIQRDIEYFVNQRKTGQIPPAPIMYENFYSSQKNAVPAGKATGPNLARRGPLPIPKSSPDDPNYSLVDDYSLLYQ
Sequence of UniProt P15735 (P15735 whole entry, looked up): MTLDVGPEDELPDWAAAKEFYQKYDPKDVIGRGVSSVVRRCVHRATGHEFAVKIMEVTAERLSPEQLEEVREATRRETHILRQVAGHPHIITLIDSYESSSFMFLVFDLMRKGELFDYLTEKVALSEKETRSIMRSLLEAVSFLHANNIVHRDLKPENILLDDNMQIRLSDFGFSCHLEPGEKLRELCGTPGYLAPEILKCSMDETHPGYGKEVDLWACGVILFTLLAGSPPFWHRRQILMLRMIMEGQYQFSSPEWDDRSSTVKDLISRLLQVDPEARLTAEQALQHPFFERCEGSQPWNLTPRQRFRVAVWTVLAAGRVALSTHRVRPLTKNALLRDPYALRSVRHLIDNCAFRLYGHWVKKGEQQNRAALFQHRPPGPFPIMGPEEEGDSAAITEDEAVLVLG
Sequence of UniProt Q9NR22 (Q9NR22 whole entry, looked up): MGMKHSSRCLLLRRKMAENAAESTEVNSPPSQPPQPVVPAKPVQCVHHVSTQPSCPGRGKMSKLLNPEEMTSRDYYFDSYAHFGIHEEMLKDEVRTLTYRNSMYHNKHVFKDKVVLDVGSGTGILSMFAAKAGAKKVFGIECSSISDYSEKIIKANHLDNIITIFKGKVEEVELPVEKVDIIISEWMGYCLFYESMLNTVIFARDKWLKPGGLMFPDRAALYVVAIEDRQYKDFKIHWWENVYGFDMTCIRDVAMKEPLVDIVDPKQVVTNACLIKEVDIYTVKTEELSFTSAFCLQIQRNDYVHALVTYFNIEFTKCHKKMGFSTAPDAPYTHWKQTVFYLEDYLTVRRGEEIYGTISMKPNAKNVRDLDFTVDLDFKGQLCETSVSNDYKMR

log2 fold change, inactive:
PPP2R5C isoform 5 (UniProt Q13362) 0.058
PLXNB2 (UniProt O15031) -0.003
PRKCSH isoform 2 (UniProt P14314) -0.101
PCBP2 (UniProt H3BRU6) -0.082
PRMT8 (UniProt Q9NR22) -0.005
PDF (UniProt Q9HBH1) 0.01
PIP4K2B (UniProt P78356) 0.038
PUF60 (UniProt Q9UHX1) -0.015
PI4KA (UniProt P42356) 0.019
PRKAR2B (UniProt P31323) -0.032
PRKAB2 (UniProt O43741) -0.094
PTPN23 (UniProt Q9H3S7) 0.026
PSMB9 (UniProt P28065) -0.06
POLR2M (UniProt P0CAP2) 0.008
POGK (UniProt Q9P215) -0.027
POLD1 (UniProt P28340) 0.035
PDCD6IP (UniProt Q8WUM4) 0.013
PRKCB isoform 2 (UniProt P05771) 0.002
POLR2F (UniProt P61218) 0.078
PGPEP1 (UniProt Q9NXJ5) 0.036
PHKG2 (UniProt P15735) -0.007
PIK3R2 (UniProt O00459) 0.071
PGGT1B (UniProt P53609) 0.006
PCF11 (UniProt O94913) -0.045
PIP4P2 (UniProt Q8N4L2) -0.016
PRKACB isoform 2 (UniProt P22694) -0.072
PRKCD (UniProt Q05655) -0.014
PRKAR2A (UniProt P13861) 0.009
PSTPIP2 (UniProt Q9H939) -0.007
PUS1 (UniProt Q9Y606) 0.028
PWP1 (UniProt Q13610) -0.023
PWP2 (UniProt Q15269) 0.018
PHKA1 (UniProt P46020) 0.074
PICALM (UniProt Q13492) 0.004
PES1 (UniProt O00541) 0.017
PLEKHO2 (UniProt Q8TD55) 0.126
PPOX (UniProt P50336) -0.096
PRIM2 (UniProt P49643) 0.019
PHGDH (UniProt O43175) 0.016
